This is an account of results in the antibiotic and cytotoxicity screens of Wong et al. (2023).

Hit rate of the full screen: of about 39,000 compounds, about 1,500 (3.8%) were called active. This excerpt belongs to a sample that is enriched for actives.

For the test, the system named is HSkMC (human skeletal muscle cells). The test is described as follows: cytotoxicity call (relative viability < 0.9). Particulars: 10 µM.
Turning to `C[C@H]1CCCCO[C@@H](CN(C)Cc2ccc(C(F)(F)F)cc2)[C@@H](C)CN([C@@H](C)CO)C(=O)c2cc(N(C)C)ccc2O1`, the cytotoxicity call was “inactive”.

As to `N=C(N)N.O=C(O)O`, the cytotoxicity call was “inactive”.

Regarding `O=c1cc(O)nc[nH]1`, the cytotoxicity call was “inactive”.

`C[C@H]1CN([C@@H](C)CO)C(=O)c2cccc(NC(=O)CCCCCC(=O)Nc3ccccc3N)c2O[C@H]1CN(C)Cc1ccc(Cl)c(Cl)c1`: the cytotoxicity call was “active”.

Regarding `C[C@H]1[C@H]([Si](C)(C)F)[C@@H](CC(=O)N2Cc3ccccc3C[C@H]2CO)O[C@]12C(=O)N(c1ccccc1)c1ccccc12`, the cytotoxicity call is “inactive”.

For the compound `C[C@H](CO)N1C[C@H](C)[C@H](CN(C)S(C)(=O)=O)Oc2ccc(NS(=O)(=O)c3ccc(F)cc3)cc2C1=O`, the cytotoxicity call is “inactive”.

As for `COc1ccc2c3c(n(c2c1)C)[C@@H](CO)N(C[C@]13CCN(CC1)C(=O)c1ccccc1F)C(=O)Nc1ccccc1F`, the cytotoxicity call is “active”.

Take `C[C@H]1CN([C@@H](C)CO)C(=O)Cc2cc(NC(=O)C3CCCCC3)ccc2O[C@@H]1CN(C)Cc1ccc(Cl)c(Cl)c1`: the cytotoxicity call was “inactive”.

Turning to `COc1ccccc1C#Cc1ccc2c(c1)O[C@H](CN(C)Cc1ccncc1)[C@@H](C)CN([C@@H](C)CO)S2(=O)=O`, the cytotoxicity call was “active”.

Turning to `C[C@@H]1CN([C@@H](C)CO)C(=O)c2cccc(NC(=O)Nc3ccc(F)cc3)c2O[C@@H]1CN(C)Cc1ccc(-c2ccccc2)cc1`, the cytotoxicity call was “active”.

Consider `O=C(c1ccc(Cl)cc1)n1c2ccccc2c2ccccc21`, for which the cytotoxicity call was “inactive”.

Consider `CN(C)CCCNC(=O)C[C@H]1CC[C@H]2[C@@H](COC[C@@H](O)CN2S(=O)(=O)c2ccc(Cl)cc2)O1`, for which the cytotoxicity call is “inactive”.

Take `CS(=O)(=O)N1CCc2c(-c3cnc(N)nc3)nc(N3CCOCC3)nc21`: the cytotoxicity call was “active”.

Take `COc1cccc(NC(=O)N(C)C[C@H]2Oc3cc(C#Cc4ccncc4)ccc3S(=O)(=O)N([C@H](C)CO)C[C@@H]2C)c1`: the cytotoxicity call is “inactive”.

As for `COc1ccc(-c2cnc3c(c2)C(=O)N([C@H](C)CO)C[C@H](C)[C@H](CN(C)S(=O)(=O)c2ccc(F)cc2)O3)cc1`, the cytotoxicity call was “inactive”.

Regarding `C[C@H]1CN([C@@H](C)CO)C(=O)c2cccc(NC(=O)Nc3ccc(C(F)(F)F)cc3)c2O[C@@H]1CN(C)Cc1ccc(-c2ccccc2)cc1`, the cytotoxicity call was “inactive”.

In the case of `C[C@@H]1CN([C@@H](C)CO)C(=O)c2cc(NC(=O)CCCN(C)C)ccc2O[C@@H](C)CCCCO[C@H]1CN(C)CC1CCCCC1`, the cytotoxicity call is “inactive”.

Take `O=C(C[C@H]1C[C@H]2c3cc(NS(=O)(=O)c4ccc(F)cc4)ccc3O[C@H]2[C@@H](CO)O1)NCc1ccccc1F`: the cytotoxicity call was “inactive”.

As to `Cc1ccc(S(=O)(=O)N(C)C[C@H]2OCCCC[C@H](C)Oc3ccc(NC(=O)Nc4ccc(F)cc4)cc3C(=O)N([C@@H](C)CO)C[C@@H]2C)cc1`, the cytotoxicity call is “inactive”.

`COc1ccc(CN(C)C[C@H]2OCCCC[C@@H](C)Oc3ccc(NC(=O)Nc4ccc(C(F)(F)F)cc4)cc3C(=O)N([C@H](C)CO)C[C@@H]2C)cc1`: the cytotoxicity call was “active”.

Turning to `CC(C)(C)S(=O)N1Cc2cc(C(=O)N[C@@H]3CCN(Cc4ccccc4)C3)nc(-c3cccc(C#CCC4CCCC4)c3)c2[C@@H]1CCO` (some centres undefined), the cytotoxicity call was “inactive”.

Consider `C[C@@H]1CN([C@H](C)CO)C(=O)c2cc(NC(=O)Nc3ccc4c(c3)OCO4)ccc2O[C@@H]1CN(C)C(=O)Nc1cccc2ccccc12`, for which the cytotoxicity call was “active”.

On to `C[C@@H]1CN([C@@H](C)CO)S(=O)(=O)c2ccc(C#CC3CC3)cc2O[C@H]1CN(C)Cc1ccc(F)cc1`, for which the cytotoxicity call is “inactive”.

`C=C(NC(=O)C(=C)NC(=O)c1csc(C2=NC3c4csc(n4)C4NC(=O)c5csc(n5)C(C(C)(O)C(C)O)NC(=O)C5CSC(=N5)C(=CC)NC(=O)C(C(C)O)NC(=O)c5csc(n5)C3(CC2)NC(=O)C(C)NC(=O)C(=C)NC(=O)C(C)NC(=O)C(C(C)CC)NC2C=Cc3c(C(C)O)cc(nc3C2O)C(=O)OC4C)n1)C(N)=O` (centres undefined): the cytotoxicity call is “inactive”.

On to `CN1C[C@@H](N)CC1=O`, for which the cytotoxicity call is “inactive”.

On to `CC1(C)C=Cc2c(c3c(c4c(=O)c(-c5ccc(O)c(O)c5)coc24)OC(C)(C)CC3)O1`, for which the cytotoxicity call was “inactive”.

On to `C[C@@H]1CN([C@H](C)CO)C(=O)c2cc(NS(=O)(=O)c3cn(C)cn3)ccc2O[C@@H]1CN(C)C(=O)Nc1ccc2c(c1)OCO2`, for which the cytotoxicity call is “inactive”.

Turning to `C[C@@H]1CCCCO[C@@H](CN(C)Cc2ccc(C(F)(F)F)cc2)[C@H](C)CN([C@H](C)CO)C(=O)c2cc(NS(=O)(=O)c3ccc(Cl)cc3)ccc2O1`, the cytotoxicity call was “active”.

As for `C[C@@H]1CN([C@H](C)CO)C(=O)c2cc(NC(=O)Nc3ccc(C(F)(F)F)cc3)ccc2O[C@@H](C)CCCCO[C@H]1CN(C)S(=O)(=O)c1cn(C)cn1`, the cytotoxicity call is “inactive”.

With `Cc1ccc(/C=N/N(C)C2=NCCN2)o1`, the cytotoxicity call was “inactive”.

Consider `O=C(C[C@@H]1CC[C@H]2[C@@H](COC[C@H](O)CN2Cc2ccccc2F)O1)N[C@H]1CCN(Cc2ccccc2)C1`, for which the cytotoxicity call was “inactive”.

For the compound `CS(=O)(=O)O.CSc1ccc2c(c1)C(N1CCN(C)CC1)Cc1ccccc1S2` (centres undefined), the cytotoxicity call is “active”.

As to `CCCCCCOC(=O)N=C(N)c1ccc(NCc2nc3cc(C(=O)N(CCC(=O)OCC)c4ccccn4)ccc3n2C)cc1.CS(=O)(=O)O`, the cytotoxicity call was “inactive”.

With `C[C@H]1CCCCO[C@H](CN(C)C(=O)Nc2cccc3ccccc23)[C@@H](C)CN([C@@H](C)CO)C(=O)c2cc(NS(=O)(=O)c3ccc(F)cc3)ccc2O1`, the cytotoxicity call was “active”.

`CC(=CCC1=C(C)C(=O)c2ccccc2C1=O)CCCC(C)CCCC(C)CCCC(C)C` (centres undefined): the cytotoxicity call was “inactive”.

Regarding `C[C@H]1CN([C@@H](C)CO)C(=O)c2cccc(NC(=O)Nc3ccc4c(c3)OCO4)c2O[C@H]1CN(C)Cc1ccc(-c2ccccc2)cc1`, the cytotoxicity call is “inactive”.

For `O=C1C=CC(=O)N1c1ccc(O)cc1`, the cytotoxicity call was “active”.

On to `COc1cc(C=CC(=O)N2CCCCCCC2)cc(OC)c1OC`, for which the cytotoxicity call was “inactive”.

Turning to `C[C@H](CO)N1C[C@H](C)[C@@H](CN(C)Cc2ccc(-c3ccccc3)cc2)Oc2ccc(NC(=O)Nc3ccccc3)cc2C1=O`, the cytotoxicity call was “inactive”.

Take `C/C=C/c1ccc2c(c1)O[C@H](CN(C)Cc1ccc(C(=O)O)cc1)[C@H](C)CN([C@@H](C)CO)S2(=O)=O`: the cytotoxicity call was “inactive”.

Take `C[C@@H]1CN([C@H](C)CO)C(=O)c2cc(C#CCN(C)C)cnc2O[C@@H]1CN(C)Cc1ccc2c(c1)OCO2`: the cytotoxicity call is “inactive”.

Turning to `C[C@@H]1CN([C@H](C)CO)C(=O)c2cc(NC(=O)NC3CCCCC3)ccc2O[C@@H]1CN(C)Cc1ccc(Oc2ccccc2)cc1`, the cytotoxicity call was “inactive”.

Regarding `C[C@@H]1CN([C@@H](C)CO)C(=O)c2cc(NC(=O)Nc3ccc(F)cc3)ccc2O[C@@H]1CN(C)Cc1ccc(C(F)(F)F)cc1`, the cytotoxicity call was “active”.

`C[C@@H]1CN([C@@H](C)CO)C(=O)Cc2cc(NC(=O)Nc3ccc(C(F)(F)F)cc3)ccc2O[C@@H]1CN(C)Cc1ccc2c(c1)OCO2`: the cytotoxicity call is “active”.

For `NC(=O)c1ccc2nc(-c3ccc(C4(N)CCC4)cc3)c(-c3ccccc3)n2n1`, the cytotoxicity call is “inactive”.

In the case of `NC(=S)c1cnccn1`, the cytotoxicity call was “inactive”.

Turning to `C[C@@H]1CN([C@@H](C)CO)C(=O)c2cc(NC(=O)c3ccncc3)ccc2O[C@H]1CN(C)Cc1ccc(-c2ccccc2)cc1`, the cytotoxicity call was “inactive”.

Consider `COCCNC(=O)C[C@@H]1CC[C@H]2[C@@H](COC[C@@H](O)CN2C(=O)Nc2ccc3c(c2)OCO3)O1`, for which the cytotoxicity call was “inactive”.

As for `C[C@H]1CN([C@@H](C)CO)C(=O)c2c(c3ccccc3n2C)-c2ccccc2CO[C@@H]1CN(C)Cc1ccccc1`, the cytotoxicity call is “inactive”.

Regarding `COc1ccc(N(C(=O)CSc2ncccn2)[C@@H](C(=O)NCCc2ccccc2)c2cccs2)cc1Cl`, the cytotoxicity call is “inactive”.

As for `C[C@H](CO)N1C[C@H](C)[C@@H](CN(C)Cc2ccc(Cl)c(Cl)c2)Oc2ccc(NS(=O)(=O)c3ccc(Cl)cc3)cc2CC1=O`, the cytotoxicity call is “inactive”.

In the case of `C[C@@H]1CCCCO[C@H](CN(C)C(=O)Nc2cccc3ccccc23)[C@H](C)CN([C@H](C)CO)C(=O)c2cc(NS(=O)(=O)c3cccs3)ccc2O1`, the cytotoxicity call is “active”.

`CC(C)NC(=O)[C@@H](N)c1ccccc1`: the cytotoxicity call was “inactive”.

Regarding `COc1ccc(NC(=O)N(C)C[C@@H]2Oc3c(NC(=O)Nc4cccc5ccccc45)cccc3C(=O)N([C@H](C)CO)C[C@@H]2C)cc1`, the cytotoxicity call is “inactive”.

In the case of `C[C@@H]1CN([C@@H](C)CO)C(=O)Cc2cc(NC(=O)Nc3ccccc3)ccc2O[C@H]1CN(C)Cc1ccc(-c2ccccc2)cc1`, the cytotoxicity call is “inactive”.

In the case of `CN(C)CCCNC(=O)C[C@@H]1CC[C@H]2[C@H](COc3ccc(NC(=O)NC4CCCC4)cc3C(=O)N2C)O1`, the cytotoxicity call is “inactive”.

Regarding `COc1ccc(S(=O)(=O)Nc2ccc3c(c2)C(=O)N([C@H](C)CO)C[C@@H](C)[C@H](CN(C)Cc2ccc(C(F)(F)F)cc2)OCCCC[C@@H](C)O3)cc1`, the cytotoxicity call is “inactive”.

Consider `C[C@H]1CN([C@@H](C)CO)C(=O)c2cccc(NC(=O)Nc3ccc(C(F)(F)F)cc3)c2O[C@@H]1CN(C)Cc1ccncc1`, for which the cytotoxicity call is “inactive”.

With `COc1ccc(CN(C)C[C@H]2OCCCC[C@H](C)Oc3ccc(NS(=O)(=O)c4cccs4)cc3C(=O)N([C@@H](C)CO)C[C@@H]2C)cc1`, the cytotoxicity call is “inactive”.

`Cc1ccc(S(=O)(=O)NC2=NCN(CCN3CCOCC3)CN2)cc1`: the cytotoxicity call is “inactive”.

`C[C@@H]1CN([C@@H](C)CO)C(=O)c2cccc(NS(=O)(=O)c3ccc(Cl)cc3)c2O[C@H]1CN(C)C(=O)Nc1ccc(C(F)(F)F)cc1`: the cytotoxicity call is “inactive”.

Turning to `C[C@@H]1CN([C@H](C)CO)C(=O)Cc2cc(NC(=O)Nc3ccc(C(F)(F)F)cc3)ccc2O[C@@H]1CN(C)S(=O)(=O)c1ccc(Cl)cc1`, the cytotoxicity call is “active”.

As to `O=C(N[C@@H](c1cccnc1)c1ccc2c(c1)OCO2)C1CCN(CCOc2ccc(Cl)cc2Cl)CC1`, the cytotoxicity call was “inactive”.

Take `C[C@@H]1CCCCO[C@H](CN(C)C)[C@@H](C)CN([C@H](C)CO)C(=O)c2cc(NS(=O)(=O)c3cn(C)cn3)ccc2O1`: the cytotoxicity call was “inactive”.
